Test results: PubChem BioAssay AID493206 (National Center for Advancing Translational Sciences (NCATS), 2011)
“And” between values parts separate entries of the source, which are not always exact repeats. Identical values can stand only once. Records with an inconclusive call do not appear. The source made the active and inactive calls. Calls come from the whole dose curve; as a rule, active = well fitted inhibition curve with a large enough effect; inconclusive = small, poorly fitted or top-dose-only effect; inactive = flat fitted curve, though single readings scatter.

What follows are compounds tested against Dual specificity tyrosine-phosphorylation-regulated kinase 1A (Homo sapiens) (UniProt Q13627) (assay: Assay for Inhibitors of Dual-Specificity Tyrosine-(Y)-Phosphorylation Regulated Kinase 1A (Kinase-Glo assay): round 2 SAR). Settings: recombinant DYRK1A, Kinase-Glo ATP depletion luminescence; series mostly up to 76.9 µM.
Excerpt: NIH Molecular Libraries Probe Production Centers Network [MLPCN] NIH Chemical Genomics Center [NCGC] MLPCN Grant: 1R03MH084827-01 PI Name: Tom Misteli NCGC Assay Overview: The CMGC group of protein kinases which includes CDK-like kinases (Clk) and Dyks are essential kinases found in all eukaryotes. Clks have been implicated to play a role in the regulation of alternative splicing; while Dyrks, in particular over expression of Dyrk1A, has been linked to diseases as Down syndrome (DS; OMIM 190685) and Alzheimer disease (AD; OMIM 104300). Among the members of the CMGC group, the Clks and the Dyrks are very closely related therefore to determine validity and selectivity of an active compound observed in the CLK4 qHTS screen (AID:1770), a bioluminescent counter-screen against Dyrk1A was developed. In addition, potent and selective compounds against Dyrk1A were identified to further assess the role of this enzyme in DS and AD. Dyrk1A (Invitrogen, cat # PV3785) was assayed using ATP and DYRKtide (AnaSpec, cat# 62698) as substrates. Promega Kinase-Glo (cat# V6712) technology was used to detect the residual ATP following kinetic reaction. The Kinase-Glo Plus contains Ultra-Glo [5] luciferase and D-luciferin which generates a bioluminescence signal from the remaining ATP. No enzyme and harmine (Sigma, cat # 286044-1G), a compound shown to inhibit Dyrks were used as a positive control; while DMSO treatment was used as a negative control.
NCGC Assay Protocol Summary: Two uL/well of substrate solution (8uM Dyrktide, 2uM ATP, 25mM Tris-HCl pH 7.5, 10mM MgCl2 , 0.5mM EGTA, 5mM cystein, 0.01% Triton X-100 final concentration) was dispensed into 1536-well assay plates (Greiner, solid white, medium-binding plates) with Aurora Discovery BioRAPTR Flying Reagent Dispenser (FRD, Beckton-Dickenson). Compound solution (23 nL) was transferred to the assay plate using Kalypsys pin tool equipped with a 1536-pin tool. One uL/well enzyme solution (5nM Dyrk1A, 25mM Tris-HCl pH7.5, 10mM MgCl2, 0.5mM EGTA, 5mM cystein, 0.01% Triton X-100 final concentration) was then added using FRD yielding a total kinase reaction volume of 3uL/well. After 2 hours of room temperature incubation, 3uL Kinase-Glo detection reagent was added for a final assay volume of 6uL/well. The plates were spun for 30 seconds (1000 rpm) and incubated at ambient temperature for 2 minutes followed by a luminescence read using Perkin Elmer ViewLux plate reader at 3 seconds exposure time and 2x binning.

Q: How did the Potency turn out when `Cn1cncc1CNc1ncnc2ccc(-c3ccc4c(c3)OCO4)cc12` was run?
A: 0.463 µM (active)

Q: Which Potency does the source give for `Clc1ccccc1-c1ccc2ncnc(NCc3ccc4c(c3)OCO4)c2c1` here?
A: inactive

Q: Which Potency does the source give for `c1cncc(CNc2ncnc3ccc(-c4ccco4)cc23)c1` here?
A: 26 µM (active)

Q: Which Potency does the source give for `c1cncc(CNc2ncnc3ccc(-c4ccc5c(c4)OCCO5)cc23)c1` here?
A: 1.16 µM (active)

Q: How did the Potency turn out when `Cc1csc(CNc2ncnc3ccc(-c4ccc(C(C)O)o4)cc23)n1` (centres undefined) was run?
A: 26 µM (active)

Q: With `C[C@@H](O)c1ccc(-c2ccc3ncnc(NCc4cccs4)c3c2)o1` as the compound, how does the Potency read?
A: 23.2 µM (active)

Q: How did the Potency turn out when `Cc1ccc(CNc2ncnc3ccc(-c4ccc(C(=O)O)o4)cc23)o1` was run?
A: 10.4 µM (active)

Q: For `CN(CC(=O)O)c1ncnc2ccc(-c3ccc4c(c3)OCO4)cc12`, which Potency is on record?
A: 8.23 µM (active)

Q: How did the Potency turn out when `c1cncc(CNc2ncnc3ccc(-c4ccc5c(c4)OCO5)cc23)c1` was run?
A: 0.412 µM (active)

Q: For `c1nc(NCc2ccc3c(c2)OCO3)c2cc(-c3ccoc3)ccc2n1`, which Potency is on record?
A: 18.4 µM (active)

Q: For `COc1cccc(-c2ccc3ncnc(NCc4cccc(F)c4)c3c2)c1`, which Potency is on record?
A: 4.63 µM (active)

Q: For `Fc1cccc(CNc2ncnc3ccc(-c4cccnc4)cc23)c1`, which Potency is on record?
A: 26 µM (active)

Q: For `Clc1cccc(-c2ccc3ncnc(NCc4cccs4)c3c2)c1`, which Potency is on record?
A: 13 µM (active)

Q: Which Potency does the source give for `c1nc(NCC2CCCCC2)c2cc(-c3ccc4c(c3)OCO4)ccc2n1` here?
A: 0.26 µM (active)

Q: For `c1csc(CNc2ncnc3cc(-c4ccc5c(c4)OCO5)ccc23)c1`, which Potency is on record?
A: 26 µM (active)

Q: `CN1CCN(c2ncc3nc(-c4cn(C)c5ccccc45)c(=O)n(Cc4cccs4)c3n2)CC1` was tested. Which Potency did it give?
A: inactive

Q: With `Cc1nc(C(C)N(C)c2ncnc3ccc(-c4ccc5c(c4)OCO5)cc23)cs1` (centres undefined) as the compound, how does the Potency read?
A: 29.2 µM (active)

Q: With `Fc1cccc(CNc2ncnc3ccc(-c4ccccc4Cl)cc23)c1` as the compound, how does the Potency read?
A: 16.4 µM (active)

Q: How did the Potency turn out when `CN(CCc1ccco1)c1ncnc2ccc(-c3ccc4c(c3)OCO4)cc12` was run?
A: 0.292 µM (active)

Q: For `Cc1ccsc1CN(C)c1ncnc2ccc(-c3ccc(COC(=O)N(C)C)o3)cc12`, which Potency is on record?
A: 9.23 µM (active)

Q: With `CCNC(=O)c1ccc(-c2ccc3ncnc(NCCc4cnc[nH]4)c3c2)o1` as the compound, how does the Potency read?
A: 11.6 µM (active)

Q: Which Potency does the source give for `Cc1csc(CNc2ncnc3ccc(-c4cccnc4)cc23)c1` here?
A: 23.2 µM (active)

Q: How did the Potency turn out when `Clc1cccc(-c2ccc3ncnc(NCc4cccnc4)c3c2)c1` was run?
A: 18.4 µM (active)

Q: `Fc1cccc(CNc2ncnc3ccc(-c4ccc5c(c4)OCO5)cc23)c1` was tested. Which Potency did it give?
A: 0.463 µM (active)

Q: Which Potency does the source give for `Clc1cccc(-c2ccc3ncnc(NCc4ccc5c(c4)OCO5)c3c2)c1` here?
A: inactive

Q: Which Potency does the source give for `CN(C)CCCNc1ncnc2ccc(-c3ccc4c(c3)OCO4)cc12` here?
A: 8.23 µM (active)

Q: How did the Potency turn out when `Cc1cccc(-c2ccc3ncnc(NCc4cccs4)c3c2)c1` was run?
A: 18.4 µM (active)

Q: With `Clc1ccccc1-c1ccc2ncnc(NCc3cccs3)c2c1` as the compound, how does the Potency read?
A: 6.54 µM (active)

Q: Which Potency does the source give for `c1cncc(-c2ccc3ncnc(NCc4cccs4)c3c2)c1` here?
A: 23.2 µM (active)

Q: How did the Potency turn out when `Cc1csc(CNc2ncnc3ccc(-c4ccc5c(c4)OCCO5)cc23)c1` was run?
A: 1.64 µM (active)

Q: Which Potency does the source give for `Cc1ccsc1CN(C)c1ncnc2ccc(-c3ccc([C@@H](C)O)o3)cc12` here?
A: 3.68 µM (active) and 1.46 µM (active) and 1.04 µM (active)

Q: With `O=C(O)c1ccc(-c2ccc3ncnc(NCC4CCCO4)c3c2)o1` (centres undefined) as the compound, how does the Potency read?
A: 23.2 µM (active)

Q: With `Cc1csc(CNc2ncnc3cc(-c4ccc5c(c4)OCO5)ccc23)n1` as the compound, how does the Potency read?
A: 29.2 µM (active)

Q: For `c1nc(N2CCOCC2)c2cc(-c3ccc4c(c3)OCO4)ccc2n1`, which Potency is on record?
A: 1.46 µM (active)

Q: How did the Potency turn out when `COc1cccc(-c2ccc3ncnc(NCc4cccc(C)c4)c3c2)c1` was run?
A: 8.23 µM (active)

Q: How did the Potency turn out when `c1csc(CNc2ncnc3ccc(-c4ccc5c(c4)OCO5)cc23)c1` was run?
A: 0.184 µM (active)

Q: For `Cc1csc(CNc2ncnc3ccc(-c4ccc(C(=O)O)o4)cc23)n1`, which Potency is on record?
A: 14.6 µM (active)

Q: With `O=C(O)c1ccc(-c2ccc3ncnc(N4CCOCC4)c3c2)o1` as the compound, how does the Potency read?
A: 26 µM (active)

Q: Which Potency does the source give for `Cc1cccc(CNc2ncnc3ccc(-c4ccc5c(c4)OCCO5)cc23)c1` here?
A: 3.68 µM (active)
